# About 820 (0.83%) of roughly 99,000 compounds were called active.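 The calls were made as follows: active = Z-score of -3 or lower, scaled per plate to the spread of control and sample wells; inactive = z-score above -3.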 The list comes from a sample in which actives are over-represented; it also holds similar structures and randomly drawn compounds.
# Biological target: Protein-tyrosine kinase 2-beta (Homo sapiens) (UniProt Q14289)
# Assay: antagonists of Pyk2 self-association, primary screen, Q293 cells, FERM NanoBiT luminescence, HTS (AID 1347419);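 also: the deposit names both 25 µM and 10 µM; negative z-score means lost luminescence so less FERM oligomerization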
# Parameters: dose or concentration left out as unconfirmed
# Details: active compounds read low
# Chain of Protein-tyrosine kinase 2-beta (Homo sapiens) (Q14289 whole entry, looked up): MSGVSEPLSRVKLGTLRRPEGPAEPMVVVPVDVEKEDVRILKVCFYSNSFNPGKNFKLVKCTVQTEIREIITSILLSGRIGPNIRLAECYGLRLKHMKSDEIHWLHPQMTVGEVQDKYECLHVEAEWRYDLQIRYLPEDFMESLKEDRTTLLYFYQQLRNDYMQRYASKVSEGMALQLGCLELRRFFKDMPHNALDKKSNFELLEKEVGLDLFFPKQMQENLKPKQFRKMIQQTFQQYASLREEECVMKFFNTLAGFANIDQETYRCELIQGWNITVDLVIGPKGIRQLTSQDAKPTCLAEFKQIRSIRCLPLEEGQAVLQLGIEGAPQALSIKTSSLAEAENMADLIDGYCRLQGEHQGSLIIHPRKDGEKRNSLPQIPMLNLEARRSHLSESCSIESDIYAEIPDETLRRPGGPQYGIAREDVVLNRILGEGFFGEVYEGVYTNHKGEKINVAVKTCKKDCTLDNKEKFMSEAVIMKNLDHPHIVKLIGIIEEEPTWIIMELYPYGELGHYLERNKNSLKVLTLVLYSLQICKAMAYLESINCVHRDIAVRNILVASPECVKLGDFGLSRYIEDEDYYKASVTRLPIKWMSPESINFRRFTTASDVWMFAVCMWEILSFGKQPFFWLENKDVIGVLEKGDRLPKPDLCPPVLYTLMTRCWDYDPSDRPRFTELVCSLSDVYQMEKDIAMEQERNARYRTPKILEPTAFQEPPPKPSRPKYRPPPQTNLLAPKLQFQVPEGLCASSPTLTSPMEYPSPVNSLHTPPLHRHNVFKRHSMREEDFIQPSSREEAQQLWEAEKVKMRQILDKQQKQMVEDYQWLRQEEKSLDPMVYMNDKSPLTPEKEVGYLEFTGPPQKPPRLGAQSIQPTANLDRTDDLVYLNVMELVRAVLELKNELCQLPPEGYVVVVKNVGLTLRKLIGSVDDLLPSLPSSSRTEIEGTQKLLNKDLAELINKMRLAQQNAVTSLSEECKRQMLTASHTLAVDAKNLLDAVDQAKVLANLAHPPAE
row,SMILES,z-score
1,O=C(N/N=C/c1cccc([N+](=O)[O-])c1)C1CC(=O)N(c2ccc(Br)cc2)C1 (stereo not drawn),0.31 (inactive)
2,CCN(CC)CC(=O)c1c[nH]c2ccc(OC)cc12,-0.09 (inactive)
3,COc1ccccc1NC(=O)C1=C(C)Nc2nc3ccccc3n2C1c1cccs1 (stereo not drawn),-0.65 (inactive)
4,COc1ccc(-c2nn(-c3ccccc3)cc2C(=O)Nc2nccs2)cc1OC,-3.32 (active)
5,CCCC(=O)N1c2ccccc2NC2=C(C(=O)CCC2)C1c1ccc(F)cc1 (stereo not drawn),-0.82 (inactive)
6,COc1ccc(C(=O)NNS(=O)(=O)c2ccc(C)cc2)cc1,-0.21 (inactive)
7,CCOc1ccc(NC(=O)c2ccccc2NS(C)(=O)=O)cc1,-0.27 (inactive)
8,COC(=O)c1cn(-c2ccccc2)nc1-c1cccnc1,-0.5 (inactive)
9,NC(=O)CCC(NS(=O)(=O)c1ccc(Cl)cc1)C(=O)NCc1ccccc1Cl (stereo not drawn),-0.26 (inactive)
10,Cc1ccc(O)c(CCc2ccccc2)n1,0.72 (inactive)
11,Cc1cccc(NC(=O)COc2ccccc2C)n1,0.47 (inactive)
12,Nc1nc(SCc2ccc([N+](=O)[O-])cc2)c2ncn(C3OC(CO)C(O)C3O)c2n1 (stereo not drawn),1.34 (inactive)
13,CC(=O)Cc1nsc(NC(=O)c2ccc(COc3ccc(C)cc3)o2)n1,-0.45 (inactive)
14,O=C(CCN1C(=O)c2ccccc2C1=O)Nc1ccncc1,0.81 (inactive)
15,CCOc1ccc(/C=N/OCC(=O)NCc2cccs2)cc1,0.26 (inactive)
16,Cc1ccc(-c2nnc(-c3ccc(NC(=O)c4cccs4)cc3)o2)cc1,-0.15 (inactive)
17,Cc1ccc(CNC(=O)COc2ccc3c(c2)CCC3)cc1,1.09 (inactive)
18,COC(=O)c1ccccc1NC(=O)CSc1nnnn1C,0.19 (inactive)
19,CC(=O)Cc1nsc(NC(=O)c2csc3c2CCCC3)n1,-1.89 (inactive)
20,N#CC(C(N)=O)=C1CCC2(CC1)OCCCCO2,0.83 (inactive)
21,O=c1c(-c2ccc3c(c2)OCCO3)c(C(F)(F)F)oc2cc(O)cc(O)c12,-1.19 (inactive)
22,O=C(CN(c1ccc2c(c1)OCCO2)S(=O)(=O)c1ccccc1)Nc1ccc2c(c1)OCO2,-3.19 (active)
23,Cc1ccccc1-n1c(SCC(=O)NCc2cccs2)nnc1-c1ccncc1,-0.72 (inactive)
24,O=C(Nc1ccccc1)c1ccc2c(c1)OCO2,1.34 (inactive)
25,Cc1ccc(Nc2nnc(SCC(=O)c3cc4ccccc4o3)s2)cc1C,-0.02 (inactive)
26,O=C(/C=C/c1ccccc1)c1ccoc1,2.22 (inactive)
27,CCOC(=O)c1cc2cc(-c3c(C(=O)OCC)oc4cc(O)cc(O)c4c3=O)ccc2o1,-3.6 (active)
28,O=C(NC(=S)NC1CCSC1=O)c1ccccc1F (stereo not drawn),2.45 (inactive)

# — PubChem BioAssay AID1347419 (Sanford-Burnham Center for Chemical Genomics, 2020)
